Broadly, the inhibition is the relative decrease from the control value, in per cent.

Out of some 360,000 compounds screened, about 3,900 (1.1%) were called active. This excerpt belongs to a sample that is enriched for actives. Unmarked numbers belong to inactive results.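 Rule for the calls: active = mean replicate inhibition score of at least 50 and every replicate individually at or above 50; inconclusive = only one of the two criteria met; inactive = mean below 50 and not all replicates reaching 50.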

The text below walks through data of PubChem BioAssay AID651610 (Broad Institute, 2012).

The assay is described as follows: blockers of JRFL envelope-mediated fusion – HeLa-JRFL effector, CEM21 target cells, luciferase, primary screen (AID 651610).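 Note: 0% = plate neutral controls and 100% = maraviroc near 300 nM.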 The following applies: HeLa-JRFL Env/CEM21 cell fusion, hits give high values; at 16.7 µM unless noted.
Turning to `C[C@@H]1CN([C@H](C)CO)S(=O)(=O)c2ccc(-c3ccccc3)cc2O[C@H]1CN(C)C(=O)C1CCC1`, the inhibition is 19.5%.

As for `C[C@@H]1CN([C@@H](C)CO)C(=O)c2c(c3ccccc3n2C)-c2ccccc2CO[C@@H]1CN(C)S(=O)(=O)CC(F)(F)F`, the inhibition is -10.3%.

With `CS(=O)(=O)N1[C@H](C#N)[C@H](c2ccc(C#CC3CCCC3)cc2)[C@H]1CO`, the inhibition was 1.54%.

For `C[C@@H]1CN([C@@H](C)CO)C(=O)c2cc(NS(=O)(=O)c3ccccc3)ccc2O[C@@H](C)CCCCO[C@H]1CN(C)S(=O)(=O)c1cccs1`, the inhibition was -25.8%.

With `COc1ccc(NC(=O)Nc2ccc3c(c2)C(=O)N([C@H](C)CO)C[C@H](C)[C@H](CN(C)S(=O)(=O)c2ccc(OC)cc2)O3)cc1`, the inhibition was 59.4% (active).

As for `CSCCC(NS(=O)(=O)c1ccc2c(c1)oc(=O)n2C)C(=O)NC1CCCc2ccccc21` (configuration not stated), the inhibition was 87% [at 12.3 µM] (active). In the case of `C[C@H](CO)N1C[C@H](C)[C@H](CN(C)CC2CCCCC2)Oc2c(NC(=O)c3cnccn3)cccc2C1=O`, the inhibition is -9.66%. As for `COc1ccc2cc(-c3[nH]ncc3CNCCn3nc(C)cc3C)ccc2c1`, the inhibition is -11.4% [at 12.3 µM]. As to `C[C@H]1CCCCO[C@H](CN(C)C(=O)NC2CCCCC2)[C@@H](C)CN([C@@H](C)CO)C(=O)c2cc(NC(=O)Nc3ccc4c(c3)OCO4)ccc2O1`, the inhibition is 62.7% (active).

Take `C[C@@H]1CN([C@H](C)CO)C(=O)c2ccccc2-c2ccccc2CO[C@H]1CN(C)S(=O)(=O)c1ccsc1`: the inhibition is 15.4%. As for `C[C@@H]1CCCCO[C@@H](CN(C)Cc2ccc(C(F)(F)F)cc2)[C@H](C)CN([C@H](C)CO)C(=O)c2cc(NS(=O)(=O)c3ccc(F)cc3)ccc2O1`, the inhibition was 32.9%. On to `C[C@H](CO)N1C[C@H](C)[C@H](CN(C)C(=O)Nc2ccc(F)cc2)Oc2c(NC(=O)c3cnccn3)cccc2C1=O`, for which the inhibition is 30.7%. With `C[C@H]1CN([C@@H](C)CO)C(=O)c2cc(NC(=O)Nc3ccc4c(c3)OCO4)ccc2O[C@H]1CN(C)S(=O)(=O)c1ccc(F)cc1` the figure was 68.9% (active). As to `COc1ccc(NC(=O)Nc2ccc3c(c2)CC(=O)N([C@H](C)CO)C[C@H](C)[C@H](CN(C)S(=O)(=O)c2ccc(OC)cc2)O3)cc1`, the inhibition is 42.7%. The result for `CCc1ccc(OCC(=O)NCC(c2ccc(Cl)cc2)N2CCCCC2)cc1` (configuration not stated) reads 73.9% [at 12.3 µM] (active); that for `C[C@@H]1CN([C@H](C)CO)C(=O)c2cc(C#CC3CCCCC3)cnc2O[C@@H]1CN(C)C(=O)NC1CCCC1`, 10.8%; that for `C[C@@H]1CN([C@@H](C)CO)S(=O)(=O)c2ccc(C#Cc3ccc(F)cc3)cc2O[C@H]1CN(C)C(=O)NC1CCCC1`, -2.36%. With `C[C@H](CO)N1C[C@H](C)[C@H](CN(C)C(=O)Nc2ccc(C(F)(F)F)cc2)Oc2ccc(NC(=O)Nc3ccccc3)cc2C1=O` the figure was 15.8%; with `COc1cccc(S(=O)(=O)Nc2ccc3c(c2)[C@@H]2C[C@@H](CC(=O)NC4CCCCC4)O[C@H](CO)[C@@H]2O3)c1`, -5.43%. With `CCN1C(=O)[C@H]2[C@@H](c3ccc(C(F)(F)F)cc3)N[C@]3(CCCN(Cc4ccc(Br)cc4)C3=O)[C@H]2C1=O`, the inhibition is -31.5% [at 12.3 µM].

Regarding `O=C(NCC[C@@H]1CC[C@H](NC(=O)C2CC2)[C@H](CO)O1)c1cnccn1`, the inhibition was 1.75%. As to `COc1cccc(S(=O)(=O)N(C)C[C@@H]2Oc3cc(C#CCN(C)C)ccc3S(=O)(=O)N([C@@H](C)CO)C[C@@H]2C)c1`, the inhibition was -11.4%.

In the case of `C[C@@H]1CCCCO[C@@H](CN(C)S(=O)(=O)c2cn(C)cn2)[C@@H](C)CN([C@H](C)CO)C(=O)c2cc(NC(=O)c3ccncc3)ccc2O1`, the inhibition was 26.2%. The result for `O=C(NCc1ccccn1)[C@@H]1[C@@H](CO)[C@@H]2Cn3c(ccc(/C=C/c4ccccc4)c3=O)[C@H]1N2CC1CC1` reads -8.79%. `N#C[C@@H]1[C@@H](c2ccc(-c3ccccc3F)cc2)[C@@H](CO)N1C(=O)c1ccccn1`: the inhibition is 16.4%. Take `Cc1ccc(S(=O)(=O)N(C)C[C@@H]2OCCCC[C@H](C)Oc3ccc(NS(=O)(=O)c4cn(C)cn4)cc3C(=O)N([C@H](C)CO)C[C@@H]2C)cc1`: the inhibition is -30.7%.

As to `CCc1cnc(N2[C@H](C#N)[C@H](c3ccc(C4=CCCC4)cc3)[C@@H]2CO)s1`, the inhibition is 1.6%.

In the case of `COc1ccccc1S(=O)(=O)Nc1ccc2c(c1)C(=O)N(C)C[C@H](OC)[C@H](C)CN[C@H](C)CO2`, the inhibition is -20.4%. In the case of `O=C(C[C@@H]1C[C@H]2c3cc(NS(=O)(=O)c4ccc(F)cc4)ccc3O[C@H]2[C@@H](CO)O1)NCc1ccccc1F`, the inhibition was 56.4% (active).

As to `Cc1noc(C)c1NC(=O)N[C@H]1CC[C@H](CC(=O)N2CCCCC2)O[C@@H]1CO`, the inhibition was 4.43%. The result for `C[C@@H]1CN([C@H](C)CO)C(=O)c2cccc(NS(=O)(=O)c3cn(C)cn3)c2O[C@H]1CN(C)Cc1ccc(C(=O)O)cc1` reads 16.1%; that for `C[C@H]1CN([C@@H](C)CO)C(=O)c2ccccc2-c2ccccc2CO[C@H]1CN(C)S(=O)(=O)c1ccccc1C#N`, 66.4% (active). For the compound `CCNC(=O)Nc1ccc2c(c1)C(=O)N(C)[C@H]1CC[C@@H](CC(=O)N[C@@H](C)c3ccccc3)O[C@H]1CO2`, the inhibition was 0.456%. As to `O=C(Nc1ccc(C(F)(F)F)cc1)N[C@@H]1CC[C@@H](CCNC(=O)c2ccccc2F)O[C@H]1CO`, the inhibition is -1.09%. As for `C[C@@H]1CN([C@H](C)CO)S(=O)(=O)c2ccc(C#C[C@@H](C)O)cc2O[C@H]1CN(C)C(=O)C1CCCCC1`, the inhibition was -6.31%.
